m5-HT2A agonist – agonists of mouse serotonin 5-HT2A receptor (HTR2A); CHO-K1 mHTR2A beta-arrestin complementation, luminescence; percent of 30 µM serotonin response; activation, % at 7.6 µM; hit rate 0.66% among 360,000;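 active = activation above a run cutoff, the mean activation of all tested compounds plus 3 SD, cut at about 14% in these data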;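 also: 0% = plate median of compound wells and 100% = 30 µM serotonin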
TMEM16A act – mouse TMEM16A channel activation, primary screen; Q8BHY3; hit rate 0.3% among 340,000; B-score at 10 µM; AID 623877; HEK293 TMEM16A/YFP-H148Q/I152L, iodide quench fluorescence; hits give low values;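 active = fluorescence-ratio B-score plate-corrected deviation score at least 3 library SD below zero, with starting fluorescence score within 5 deviations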;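 also: channel opened by trigger with iodide after compound preincubation; score built on the fluorescence ratio of max minus min over baseline; more negative score means more quench and so TMEM16A activation or potentiation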
NOD2-RIPK2 inh – NOD2-RIPK2 protein interaction inhibition | CHO BLA complementation NOD2-RIPK2, CCF4 ratio | inhibition, % at 4.98 µM | hit rate 0.38% among 360,000 | AID 624267; in the data active = inhibition above about 21%;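 also: 0% = vehicle only and 100% = reference blocker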
TLR9-MyD88 inh – inhibitors of human TLR9-MyD88 binding | Q9NR96+Q99836 | inhibition, % at 4.98 µM | CHO BLA complementation TLR9-MyD88, CCF4 FRET ratio | hit rate 0.21% among 340,000;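 active = inhibition above the mean over all tested compounds plus 3 SD, cut at about 21% in these data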;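 also: 0% = DMSO only wells and 100% = clavulanate BLA inhibitor control wells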
ANO1 block – inhibitors of mouse TMEM16A calcium-activated chloride channel; HEK293 TMEM16A/YFP iodide influx fluorescence, ionomycin; normalized B-score (activity score, 25-100; higher = stronger inhibition) at 10 µM; hit rate 1.2% among 310,000; AID 588511;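 active = ratio plate-corrected score three or more library SD toward inhibition, starting fluorescence score within five deviations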;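 also: score derived from kinetic fluorescence span divided by baseline fluorescence per well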
TLR4-MyD88 BLA – blocks binding of human TLR4 to MyD88 | O00206+Q99836 | HeLa CL3-4 TLR4/MyD88 BLA complementation, FRET ratio | inhibition, % at 8.4 µM | hit rate 0.18% among 200,000 | AID 861; in the data active = inhibition above about 25%;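 also: 0% = vehicle and 100% = reference inhibitor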
TMEM16A reconf – reconfirmed blocker of mouse TMEM16A calcium-activated chloride channel. AID 652189. shares compounds with ANO1 block. inhibition, % at 10 µM. hit rate 39% among 2,300. HEK293 TMEM16A/YFP-H148Q, iodide quench fluorescence; ionomycin added to raise cell calcium;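 active = mean duplicate percent inhibition, scaled so buffer wells are 0 and the reference blocker 100, over three buffer SD above buffer mean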
TMEM16A Ca cntr – counter-screen for TMEM16A inhibitors: effect on calcium mobilization; shares compounds with ANO1 block; TMEM16A/YFP HEK293, Fluo4 calcium mobilization; calcium response (% of ionomycin), % at 10 µM; hit rate 2% among 2,300; AID 652231;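 active = duplicate-averaged calcium signal over 20% of the ionomycin maximum, relative to buffer baseline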;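 also: each well's signal is peak minus trough fluorescence divided by its pre-addition baseline; 0% = buffer wells and 100% = ionomycin wells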
Parental YFP cnt – counter-screen for TMEM16A inhibitors: effect in parental YFP-HEK293 cells; YFP ratio F(max-min)/F0 at 10 µM; iodide YFP quench, ionomycin; 2,300 tested, under 10 active; shares compounds with ANO1 block;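 active = yellow fluorescent protein signal ratio exceeding the buffer control mean by over 5 SD of those controls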;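 also: ratio is mean of duplicate wells from kinetic YFP trace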
ClC-1 inh – blocks the rat ClC-1 voltage-dependent chloride channel | AID 652236 | 2,300 tested, under 10 active | shares compounds with ANO1 block | ratio percent, % at 10 µM | CHO ClC-1-YFP, iodide influx fluorescence quench; iodide control reads 0, buffer control 100;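 active = duplicate-mean ratio percent above the mean of iodide-only control wells, which defines zero, plus 5 of their SD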;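 also: higher percent means stronger block of ClC-1 iodide influx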
Active calls of the source: *; i = inactive; / = not tested or not shown. In the library only some 2.4% were active in any assay of this set; here they are far more common.

SMILES | m5-HT2A agonist | TMEM16A act | NOD2-RIPK2 inh | TLR9-MyD88 inh | ANO1 block | TLR4-MyD88 BLA | TMEM16A reconf | TMEM16A Ca cntr | Parental YFP cnt | ClC-1 inh
Cc1ccc(Cn2ccc(-c3cnc(-c4ccccc4)s3)n2)cc1 | -3.6 | i | 13.5 | 14.4 | 100* | 9.3 | 19.5%* | i | -1.03 | -5.5
Cc1ccc(N(C)S(=O)(=O)c2ccc(-c3cc(C)no3)s2)cc1 | 6.8 | i | -0.8 | -2.6 | 25* | / | 33.0%* | i | -0.982 | -11.5
CCOC(=O)c1ccc(Oc2cn[nH]c2-c2ccc(O)cc2O)cc1 | -2.1 | i | -1.3 | -4.5 | 25* | / | 43.0%* | i | -1.02 | -15.0
COc1ccc(NC(=O)CN2CCN(c3ccc(F)cc3)CC2)cc1 | -3.2 | i | -5.1 | -12.9 | i | / | / | / | / | /
Cc1ccc(NC(=O)CN(C)S(=O)(=O)c2cccs2)c(Br)c1 | -12.7 | i | -4.2 | -2.9 | i | / | / | / | / | /
COc1ccc(NC(=O)c2c(NC(=O)CCC(=O)O)sc3c2CCCCC3)cc1 | 1.2 | i | -19.2 | 1.5 | i | 7.4 | / | / | / | /
CCOc1ccc(S(=O)(=O)NCCc2cn3ccccc3n2)cc1 | -0.1 | i | 0.3 | 5.5 | i | / | / | / | / | /
O=C(Cn1c(=O)n(-c2cccc(C(F)(F)F)c2)c(=O)c2sccc21)NCC1CCCO1 (configuration not stated) | 0.3 | i | -12.3 | -14.1 | 25* | / | i | i | -1.23 | 2.5
Cc1ccc(SCCNC(=S)Nc2ccc(C)c(C)c2)cc1 | -5.4 | i | 10.3 | -6.8 | 100* | 4.6 | 25.5%* | i | -0.965 | -9.5
CCOc1ccc(OCC)c(NC(=O)CCn2c(=O)oc3ccccc32)c1 | -1.0 | i | 7.3 | -1.0 | 100* | -14.8 | i | i | -1.02 | -6.5
COC(=O)[C@]1(C)N[C@H](CN(C)C(=O)Nc2ccc(C)cc2)[C@@H]2C(=O)N(Cc3ccccc3)C(=O)[C@@H]21 | -0.7 | / | -5.2 | 3.5 | / | / | / | / | / | /
COc1ccccc1-n1c(=O)oc2ccc(Cl)cc2c1=O | 1.6 | i | 5.8 | 5.4 | 25* | 1.5 | 22.0%* | i | -1.14 | -9.5
O=C(CCc1nnc2ccc(NCc3ccco3)nn12)N1CCN(c2ccccc2F)CC1 | -1.1 | i | -16.1 | 9.6 | i | / | / | / | / | /
CCNC(=O)N1CCC(c2nc3ccccc3s2)CC1 | -0.2 | i | -11.0 | 4.7 | i | / | / | / | / | /
O=S(=O)(c1ccc(Cl)cc1)N1CCN=C1SCc1cccc(Cl)c1 | -8.6 | i | -4.7 | 7.1 | i | 2.2 | / | / | / | /
O=C(Nc1ccc(F)cc1)c1ccc2snnc2c1 | 2.8 | i | -1.9 | -5.3 | i | / | / | / | / | /
CCOP(=O)(c1c(F)c(F)c(F)c(F)c1F)C(O)c1ccccc1 (configuration not stated) | -0.8 | i | -0.7 | -22.5 | 25* | 6.7 | 31.0%* | i | -0.981 | -10.0
CCOC(=O)c1ccc(OCC2NCCc3cc(OC)c(OC)cc32)cc1 (configuration not stated) | -4.5 | i | 6.5 | 0.5 | i | / | / | / | / | /
COc1ccccc1NC(=O)C(C)OC(=O)C1CCC(C(C)(C)C)CC1 (configuration not stated) | -4.7 | i | -3.0 | -2.6 | 100* | / | i | i | -0.926 | -4.0
COc1cccc2c1OC[C@@H](CO)[C@H]2N(C)C(=O)Nc1ccc(Cl)cc1Cl | 4.1 | i | -5.5 | -2.3 | i | 7.1 | i | i | -1.12 | -11.0
COC(=O)[C@@]12CCCN1[C@H](c1ccc(-c3ccc(Cl)c(Cl)c3)cc1)[C@H]1C(=O)N(C)C(=O)[C@H]12 | -0.6 | i | -3.5 | -12.6 | 100* | / | i | i | -0.888 | 2.0
Cc1ccc(NC(=O)CCCNC(=O)c2ccc(Cl)cc2)nc1 | 5.8 | i | 13.7 | 10.3 | i | / | / | / | / | /
O=C(CCS(=O)(=O)c1ccccc1)N1CCN(c2cccc(C(F)(F)F)c2)CC1 | -6.2 | i | 1.7 | -4.1 | 25* | / | i | i | -1.05 | -15.0
Cc1ccc(CN2C(=O)CCC2(C)c2nnnn2-c2ccc3c(c2)OCCO3)cc1 (configuration not stated) | 1.6 | / | -12.1 | / | / | / | / | / | / | /
CC(=O)NS(=O)(=O)c1ccc(NC(=S)NC(=O)CC(C)C)cc1 | -5.1 | i | -3.9 | / | i | 8.2 | / | / | / | /
SMILES | m5-HT2A agonist | TMEM16A act | NOD2-RIPK2 inh | TLR9-MyD88 inh | ANO1 block | TLR4-MyD88 BLA | TMEM16A reconf | TMEM16A Ca cntr | Parental YFP cnt | ClC-1 inh
Cn1cccc1/C=C1/SC(=S)N(CC(=O)O)C1=O | -4.7 | i | 0.6 | -8.4 | i | -9.0 | i | i | -0.689 | -7.5
CN(CC(=O)NCc1ccc2c(c1)OCO2)S(=O)(=O)c1ccc(F)cc1 | 1.6 | i | -9.0 | -0.6 | i | / | / | / | / | /
CN(Cc1cccc2cnccc12)C(=O)c1cc(COc2ccc(F)cc2F)on1 | -5.9 | i | 11.8 | -0.3 | / | / | / | / | / | /
COc1ccc(NC(=O)NC23CC4(C)CC(C)(CC(C)(C4)C2)C3)cc1OC | 5.7 | i | 7.8 | -8.2 | 25* | -5.2 | i | i | -1.31 | 3.0
CCOC(=O)Cn1nc(-c2ccc(Cl)cc2)cc1N | -0.4 | i | 0.4 | 6.9 | 100* | -0.8 | i | i | -1.43 | -9.0
CCN(CC(=O)Nc1ccc2c(c1)OCCO2)C(=O)CCOc1ccccc1 | -3.3 | i | -0.2 | -5.0 | / | / | / | / | / | /
COc1ccc(CSCCNC(=S)Nc2ccccc2)cc1Cl | -5.3 | i | 7.5 | 7.7 | i | -1.4 | / | / | / | /
CCc1nc(SCC(=O)c2cccs2)c2oc3ccccc3c2n1 | 0.2 | i | 2.3 | -2.5 | 100* | 1.4 | i | i | -1.05 | -12.5
O=C(N/N=C/c1sc(N2CCOCC2)nc1-c1ccccc1)c1cccc(S(=O)(=O)N2CCOCC2)c1 | -4.1 | i | 0.9 | 11.4 | i | / | i | i | -0.889 | 1.0
COc1ccc(NC(=S)N2CCN(S(=O)(=O)c3ccc(C)cc3)CC2)cc1 | 4.9 | i | -2.0 | 5.5 | i | / | / | / | / | /
O=C(Nc1ccc(S(=O)(=O)N2CCOCC2)cc1)C1CCCCC1 | -4.0 | i | 1.9 | 4.9 | 25* | 0.8 | i | i | -1.05 | -4.5
CCOC(=O)N1CCN(C(=O)CSCC(=O)Nc2nc(-c3ccc(-c4ccccc4)cc3)cs2)CC1 | -0.3 | i | -5.0 | -13.4 | 100* | -6.4 | 24.0%* | i | -0.868 | -20.0
Cc1cc(NC(=O)c2c([N+](=O)[O-])c(C)nn2C)no1 | -2.8 | i | -15.7 | 1.7 | i | 2.1 | / | / | / | /

Bioassay records deposited in PubChem by several laboratories.
